Assay [1] can be described thus: Primary fluorescence-based thiol-reactive (MSTI) qHTS assay for identification of artifact compounds. (AID 1845221).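 Also: thiol-reactive compounds lower the probe fluorescence signal; nearly all actives have a fitted effect of over 65% in size.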 Summed up:
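Probe: MSTI 4 uM, PBS pH 7.4, 2% DMSO. Incubation 1 h, RT, light-protected. Readout fluorescence 525/598 nm.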

The subject of assay [2] is Nanoluciferase (engineered Oplophorus gracilirostris luciferase). In words: Primary Nanoluciferase (NLuc) qHTS assay for identification of artifact compounds. (AID 1845222).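 Also: NLuc secreted into diluted conditioned medium of S16 cells.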 Summed up:
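S16 cell supernatant NLuc, 1:55; cpds qHTS; 15 min RT dark; Nano-Glo substrate 1:100, 5 min; luminescence; Hill fit of % inhibition.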
A general note: qHTS replaces the single test concentration by a dilution series.

A short description of assay [3]: Primary redox qHTS assay for identification of artifact compounds. (AID 1845223). The method in brief:
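Redox-cycling detection via DTT (250 uM final) oxidation coupled to Amplex Red (25 uM)/HRP (250 mU/mL) in HBSS. 15 min preincubation plus 30 min after DTT, room temperature. Ex/Em 525/598 nm; 4-parameter Hill fit against DMSO and 10 uM DA3003.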

The nature of assay [4]: Quantitative High-Throughput drug screen in 47 multiple myeloma cell lines against the NCATS MIPE library collection: FR4_PLB cell viability assay (AID 1918924; also: potency is read from the fitted curve at half-maximal effect; nearly all actives have a fitted effect of over 35% in size). Summed up:
(§1)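 Steps: seed 500 cells per well; pin-transfer MIPE 4.0 library; incubate 48 h at 37C, 5% CO2, humidified; add CellTiter-Glo, 5 min room temperature; read luminescence.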

A short description of assay [5]: Quantitative High-Throughput drug screen in 47 multiple myeloma cell lines against the NCATS MIPE library collection: AMO1_DSMZ cell viability assay (AID 1918927; also: potency is read from the fitted curve at half-maximal effect; nearly all actives have a fitted effect of over 30% in size). Summed up: (§2)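 CellTiter-Glo luminescence (ATP) after 48 h compound exposure, 37C/5% CO2; 500 cells/well; MIPE 4.0 approved/investigational drugs pinned in; DMSO = 100%, media only = 0% viability.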
Assay [6] can be described thus: Quantitative High-Throughput drug screen in 47 multiple myeloma cell lines against the NCATS MIPE library collection: Karpas417_ECACC cell viability assay (AID 1918961). Also: potency is read from the fitted curve at half-maximal effect. Conditions: Karpas417 myeloma viability, CellTiter-Glo ATP luminescence, 48 h; viability (% of DMSO): at 45.8 µM (top of the series). The method in brief: as §2
A general note: In ATP-based viability assays light output follows the ATP content of the culture.

Assay [7] is described as follows: Quantitative High-Throughput drug screen in 47 multiple myeloma cell lines against the NCATS MIPE library collection: INA6_PLB cell viability assay (AID 1918965; also: potency is read from the fitted curve at half-maximal effect; nearly all actives have a fitted effect of over 55% in size). Summed up: as §2
Assay [8] can be described thus: Quantitative High-Throughput drug screen in 47 multiple myeloma cell lines against the NCATS MIPE library collection: JJN3_DSMZ cell viability assay (AID 1918966; also: potency is read from the fitted curve at half-maximal effect; nearly all actives have a fitted effect of over 50% in size). The method in brief:
as §2

A short description of assay [9]: Quantitative High-Throughput drug screen in 47 multiple myeloma cell lines against the NCATS MIPE library collection: Delta47_JCRB cell viability assay (AID 1918925; also: potency is read from the fitted curve at half-maximal effect; nearly all actives have a fitted effect of over 45% in size). The method in brief:
as §2

The nature of assay [10]: Quantitative High-Throughput drug screen in 47 multiple myeloma cell lines against the NCATS MIPE library collection: EJM_DSMZ cell viability assay (AID 1918926; also: potency is read from the fitted curve at half-maximal effect; nearly all actives have a fitted effect of over 30% in size). Summed up: as §2
A short description of assay [11]: Quantitative High-Throughput drug screen in 47 multiple myeloma cell lines against the NCATS MIPE library collection: ARP1_JJKsccF8 cell viability assay (AID 1918928; also: potency is read from the fitted curve at half-maximal effect; nearly all actives have a fitted effect of over 40% in size). Summed up:
(§3)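 Cell viability inhibition in this qHTS is measured via ATP content (CellTiter-Glo) after 48 h drug exposure at 37 °C. Wells hold 500 cells; DMSO-treated wells define 100% and medium-only wells 0%.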

Assay [12] is described as follows: Quantitative High-Throughput drug screen in 47 multiple myeloma cell lines against the NCATS MIPE library collection: ARD_JJKsccE7 cell viability assay (AID 1918929; also: potency is read from the fitted curve at half-maximal effect). Summed up: as §2
Assay [13] is described as follows: Quantitative High-Throughput drug screen in 47 multiple myeloma cell lines against the NCATS MIPE library collection: Karpas620_DSMZ cell viability assay (AID 1918959). Also: potency is read from the fitted curve at half-maximal effect; nearly all actives have a fitted effect of over 30% in size. The method in brief: as §1
The nature of assay [14]: Quantitative High-Throughput drug screen in 47 multiple myeloma cell lines against the NCATS MIPE library collection: KMM1_JCRB cell viability assay (AID 1918960). Also: potency is read from the fitted curve at half-maximal effect; nearly all actives have a fitted effect of over 30% in size. Summed up:
as §3

Assay [15] in a line: Quantitative High-Throughput drug screen in 47 multiple myeloma cell lines against the NCATS MIPE library collection: JIM3_ECACC cell viability assay (AID 1918963; also: potency is read from the fitted curve at half-maximal effect; nearly all actives have a fitted effect of over 35% in size). The method in brief: as §1
Assay [16] can be described thus: Quantitative High-Throughput drug screen in 47 multiple myeloma cell lines against the NCATS MIPE library collection: JIM1_ECACC cell viability assay (AID 1918964; also: potency is read from the fitted curve at half-maximal effect). Summed up:
as §2

The nature of assay [17]: Quantitative High-Throughput drug screen in 47 multiple myeloma cell lines against the NCATS MIPE library collection: H1112_PLB cell viability assay (AID 1918967). Summed up:
as §2

A short description of assay [18]: Quantitative High-Throughput drug screen in 47 multiple myeloma cell lines against the NCATS MIPE library collection: Karpas25_ECACC cell viability assay (AID 1918968; also: potency is read from the fitted curve at half-maximal effect; nearly all actives have a fitted effect of over 35% in size). The method in brief: as §2
The nature of assay [19]: Quantitative High-Throughput drug screen in 47 multiple myeloma cell lines against the NCATS MIPE library collection: KMS27_JCRB cell viability assay (AID 1918970). The method in brief: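 ATP-based viability (CellTiter-Glo luminescence) is measured in cells treated 48 h with approved and investigational drugs at 37 °C. Controls are DMSO-only wells for full viability and media-only wells for none.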

Assay [20] in a line: Quantitative High-Throughput drug screen in 47 multiple myeloma cell lines against the NCATS MIPE library collection: KHM11_PLB cell viability assay (AID 1918962). Also: potency is read from the fitted curve at half-maximal effect; nearly all actives have a fitted effect of over 35% in size. Summed up: as §1

Records with an inconclusive call do not appear. Active and inactive are the calls of the source. Calls follow the shape of the dose curve; as a rule, active = well fitted curve in the direction sought with a large enough effect; inconclusive = small, poorly fitted or top-dose-only effect, or another doubt; inactive = no such curve, though single readings can be large; an effect the other way counts as inactive or inconclusive.

For the compound `COc1ncc(-c2ccc3nccc(-c4ccnnc4)c3c2)cc1NS(=O)(=O)c1ccc(F)cc1F`, the Potency entry in assay [1], in assay [2] and in [6] was “inactive” in each case. The result in [3] was inactive. Also, the Potency in [4] was 0.0132 µM (active); in assay [5], 0.0469 µM (active); in [7], 0.0235 µM (active); in assay [8], 0.118 µM (active).

As to `CC(=O)Nc1ccc([C@H](C)C(=O)Nc2ncc(C(C)C)s2)cc1`, the Potency entry in [2] is “inactive”. In assay [3], the outcome was inactive. Moreover, the Potency in [4] was 1.87 µM (active); in assay [9] it was 1.48 µM (active); in assay [10], 0.743 µM (active); in assay [5], 0.662 µM (active); in assay [11], 2.64 µM (active); in [12], 1.18 µM (active). The Potency in assay [13] is 2.35 µM (active); in assay [14], 5.26 µM (active); in assay [15] it was 7.43 µM (active); in assay [16] it was 1.66 µM (active); in assay [7], 4.18 µM (active); in assay [17] it was 4.18 µM (active). Besides, in assay [18], the Potency was 1.05 µM (active).

Consider `C=C1C(=O)[C@@]23C(CC[C@@H]1[C@H]2O)[C@@]12CO[C@]3(O)[C@@H](O)[C@@H]1C(C)(C)CC[C@@H]2O` (some centres undefined), for which the Potency result in [2] is “inactive”. Besides, the compound was called inactive in [3]. The Potency in assay [4] is 6.62 µM (active); in assay [9], 3.72 µM (active); in assay [10], 2.96 µM (active); in assay [5], 1.48 µM (active); in assay [11] it was 5.9 µM (active); in assay [12], 1.48 µM (active). The Potency was 0.935 µM (active) in assay [13]; 2.35 µM (active) in assay [14]; 1.05 µM (active) in [16]; 2.09 µM (active) in assay [8]; 18.7 µM (active) in assay [17]; 2.35 µM (active) in assay [18]. Further, in assay [19], the Potency is 1.87 µM (active).

Turning to `O=C(O)c1cc(-c2ccccc2)nc2ccccc12`, the Potency result in assay [2] is “inactive”. Moreover, the compound was called inactive in [3].

For the compound `CS(=O)c1ccc(-c2nc(-c3ccc(F)cc3)c(-c3ccncc3)[nH]2)cc1` (centres undefined), the Potency result in assay [1] and in [2] was “inactive” throughout. In assay [3], the call was inactive. Moreover, the Potency is 13.6 µM (active) in assay [9]; 10.8 µM (active) in [10]; 30.3 µM (active) in assay [5]; 42.9 µM (active) in [12]; 34 µM (active) in [13]; 34 µM (active) in assay [14]. Further, the Potency was 34 µM (active) in [16], 48.1 µM (active) in assay [17], 8.55 µM (active) in [18] and 21.5 µM (active) in assay [19].

With `O=C(NCc1ccccc1)c1csc(Nc2ccncn2)n1`, the Potency entry in assay [1] and in assay [2] was “inactive” throughout. Moreover, the call in assay [3] was inactive. Moreover, the Potency is 14.8 µM (active) in assay [4]; 14.8 µM (active) in [9]; 18.7 µM (active) in assay [10]; 9.35 µM (active) in [5]; 23.5 µM (active) in assay [11]; 10.5 µM (active) in assay [12]. Moreover, the Potency in assay [13] was 6.62 µM (active); in assay [14] it was 9.35 µM (active); in assay [6], 10.5 µM (active); in [20] it was 20.9 µM (active); in assay [16], 6.62 µM (active); in [8] it was 16.6 µM (active). The Potency was 13.2 µM (active) in assay [17], 10.5 µM (active) in assay [18] and 7.43 µM (active) in assay [19].

In the case of `CCN(CC)CCNC(=O)c1ccc(N)cc1`, the Potency result in [1] and in assay [2] was “inactive” each time. Further, in assay [3], the result was inactive.

The values are drawn from PubChem BioAssay (NCATS).
